Measured values published in PubChem BioAssay AID2289 (National Center for Advancing Translational Sciences (NCATS), 2010).
Among all 340,000 compounds or so, about 3,300 (0.97%) were called active. Not shown: some 9% with an inconclusive outcome. Calls follow the shape of the dose curve; as a rule, active = well fitted inhibition curve with a large enough effect; inconclusive = small, poorly fitted or top-dose-only effect, or effect the other way; inactive = flat fitted curve, though single readings scatter. This is one part of the list.

Assay: qHTS Assay for Modulators of miRNAs and/or Inhibitors of miR-21; also: nearly all actives have a fitted effect of over 55% in size
Conditions: HeLa miR-21-FLuc reporter, luciferase luminescence, 48 h; actives lower the signal
Procedure, shortened: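 HeLa cells endogenously expressing miR-21, stably carrying CMV-driven firefly luciferase with a downstream miR-21 binding site, 2000 cells/well. Titrations up to approximately 40 uM, 48 hours; luciferase luminescence read.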
Potency is read from the fitted curve at half-maximal effect.

Potency, active:
O=C(COc1ccc(Cl)cc1Cl)NC(=O)N1CCCCC1 6.56 µM
Cc1ccc2nc(-c3ccc(NC(=O)CN(C)S(=O)(=O)c4ccccc4)cc3)sc2c1 0.369 µM
C=CCn1c(SCC(=O)NCC)nnc1-c1cc2c(s1)CCC(CC)C2 (stereo not drawn) 7.36 µM
CC(=O)c1ccc(N/C=C\C(=O)c2ccc(C)cc2)cc1 1.31 µM
COCCc1nn2c(=O)cc(COC(=O)c3ccccc3C)nc2s1 10.4 µM
Cc1ccc2c(CN3CCC(C)CC3)cc(=O)oc2c1C 7.36 µM
O=[N+]([O-])c1ncccc1OCc1ccc(Cl)c(Cl)c1 7.36 µM
CCCOc1ccc(/C=N/Nc2ccc(C(=O)O)cc2)c(OCCC)c1 16.5 µM
O=C(O)c1cc(N/N=C/c2ccc(OCc3ccccc3)cc2)ccc1Cl 1.17 µM
Cc1cccnc1NC(=S)NC(=O)/C=C/c1ccco1 9.27 µM
COc1cc(Cl)ccc1OCc1cc(C(=O)N(C)CC2CCCCO2)no1 (stereo not drawn) 10.4 µM
N/C(=N\OC(=O)CSc1ccccc1)c1ccncc1 14.7 µM
Cc1ccc(SCC(=O)c2ccc[nH]2)cc1 13.1 µM
O=C(N/N=C/C(Cl)=C\c1ccccc1)c1cccs1 1.85 µM
Fc1ccccc1Nc1nc2ccccc2n2nnnc12 16.5 µM
COc1ccc2oc(=N)c(C(=O)Nc3ccccc3Cl)cc2c1 0.414 µM
CCSc1cc(C)nc2c(-c3ccccc3)cnn12 0.656 µM
Nc1c(C(=O)c2cccs2)sc2nsc(SCCN3CCCCC3)c12 4.14 µM
COc1ccc(C2=NN(c3ccc(C(=O)O)cc3)C(c3ccc(OC)c(OC)c3)C2)cc1 (stereo not drawn) 18.5 µM
Cc1cc(Cl)c2oc(C(=O)NCCC3CCCCO3)c(C)c2c1 (stereo not drawn) 14.7 µM
COc1ccc(C(=O)Nc2ccc(Cl)c(Cl)c2)c(OC)n1 0.355 µM
Cc1cccc(C)c1Nc1nnc(SCc2nc3ccccc3s2)s1 4.65 µM
O=C(CSc1nnc(-c2ccccn2)o1)Nc1cccc(Cl)c1 1.85 µM
O=C(/C=C/c1ccc(-c2cccc([N+](=O)[O-])c2)o1)N1CCOCC1 7.36 µM
COc1ccccc1N1CCN(/N=C\c2ccccc2)CC1 10.4 µM
O=C(Nc1nc2ccc(F)cc2s1)c1ccccn1 0.104 µM
COc1ccc(C2Nc3ccccc3C(=O)N2c2ccc(Cl)cc2)cc1Cn1cc([N+](=O)[O-])cn1 (stereo not drawn) 0.736 µM
COc1ccc(C2=NN(S(C)(=O)=O)C(c3ccc4nccnc4c3)C2)cc1 (stereo not drawn) 7.36 µM
COc1ccccc1OCCCOc1ccc([N+](=O)[O-])cc1Cl 7.36 µM
O=C(NC1CCCCC1)c1cc(-c2ccccc2O)on1 7.36 µM
CCn1cnc2sc(C(=O)Nc3ccc4c(c3)OCO4)c(C)c2c1=O 3.16 µM
Cc1ccccc1Nc1c(-c2ccc(N3CCOCC3)cc2)nc2cnccn12 4.65 µM
COC(=O)c1cc2c(s1)-c1ccc(OC)cc1CC2 6.56 µM
Cc1nn(-c2ccccc2)c(Cl)c1/C=N/NC(=O)c1ccccc1F 4.65 µM
Fc1ccc(OCc2nnc(-c3ccccc3Br)o2)c(Cl)c1 13.1 µM
COc1ccc(NC(=O)Nc2nnc(-c3ccco3)s2)cc1 0.927 µM
COc1cccc(-n2cnc3sc(C)c(C)c3c2=O)c1 11.7 µM
N/C(=N\NC(=O)Nc1ccccc1)c1ccccn1 2.61 µM
Nc1ccc(O)c2c(=O)cc(-c3ccccc3Cl)oc12 3.29 µM
CN(C)CCNC(=O)c1cc2c(s1)-c1ccccc1OC2 13.1 µM
Cn1ncc2c(Nc3ccc4ccccc4c3)ncnc21 4.65 µM
CCSc1nnc2ccc(-c3ccc(OC)c(OC)c3)nn12 14.7 µM
CN(C(=O)c1ccco1)c1nc(-c2ccccc2)cs1 1.85 µM
Cc1ccc2c(C)c(C(=O)N3CCCC(C(N)=O)C3)oc2c1C (stereo not drawn) 13.1 µM
CSc1ccccc1OCc1cc(C(=O)N(C)Cc2nonc2C)no1 8.26 µM
COc1ccc(C2=NN(C(C)=O)C(c3cccs3)C2)cc1OC (stereo not drawn) 8.26 µM
COCc1cc(C)nc2sc(C(=O)Nc3cc(C)ccc3F)c(N)c12 7.36 µM
CCOC(=O)c1c(C)[nH]c2cc(Br)c(O)cc12 16.5 µM
C=CCN=c1scc(C)n1/N=C/c1ccc(O)c(O)c1 11.7 µM
CC1CCN(C(=S)NCCc2ccccc2)CC1 2.93 µM
O=C1/C(=C\c2ccc(O)c(O)c2)N=C2CCCCCN12 14.7 µM
CCC(=O)N1CCc2cc(CNS(=O)(=O)c3ccccc3F)ccc21 6.56 µM
COc1ccc2cc(-c3ccn[nH]3)ccc2c1 0.927 µM
CCS(=O)(=O)N1Cc2ccccc2CC1C(=O)Nc1nc(C)cs1 (stereo not drawn) 10.4 µM
COc1cc(/C=N/Nc2ccc(C(=O)O)cc2)cc(OC)c1OC 2.33 µM
COc1ccc(CCc2nnc(CCC(=O)NCc3cc(C(C)C)no3)o2)cc1 14.7 µM
Cn1c(C2=C(O)CN(Cc3ccccc3)C2=N)nc2ccccc21 14.7 µM
O=C(Cn1cnc2ccccc2c1=O)c1ccc2ccccc2c1 7.36 µM
CN1CCc2c(sc3c2C(=O)NC(c2ccc(OC(=O)c4ccccc4)cc2)N3)C1 (stereo not drawn) 9.27 µM
Cc1cc(-c2nc3ncccc3o2)ccc1N 3.29 µM
COc1cc(OC)c2c(=O)cc(-c3ccccc3)oc2c1 6.56 µM
COc1ccccc1C(=O)NC1=NC(c2ccc(Br)cc2)CC(=O)N1 (stereo not drawn) 1.85 µM
O=c1[nH]c2ccccc2c2cn(-c3ccccc3)nc12 4.65 µM
O=C(Nc1ccccc1)c1ccc(-c2ccccc2)s1 1.85 µM
Cc1cccc(-n2ncc3c(NC4CCCCC4)ncnc32)c1 0.414 µM
CCOC(=O)c1csc(-c2sccc2Br)n1 0.521 µM
Cc1cccc(N(CC(=O)Nc2ccc(-c3nc4ccc(C)cc4s3)cc2)S(C)(=O)=O)c1 4.14 µM
Cc1nc2ccccc2c(=O)n1/N=C/c1ccccc1Cl 6.56 µM
Cc1ccc2c(CNCc3ccco3)cc(=O)oc2c1 9.27 µM
CCOc1cc(/C=C2\N=C3CCCCCN3C2=O)ccc1O 14.7 µM
O=C(Nc1nnc(SCc2c(Cl)cccc2Cl)s1)C1CCCO1 (stereo not drawn) 18.5 µM
Cc1ccc2nc(Cl)c(/C=C/C(=O)c3ccco3)cc2c1 14.7 µM
CC(=O)c1c(C)nc(Nc2nc3ccccc3s2)nc1C 0.736 µM
COc1cc(/C=N/Nc2ccccc2C(F)(F)F)ccc1O 16.5 µM
CCc1nc(NC(C)(C)C)c2cnn(-c3ccccc3)c2n1 7.36 µM
CCC(=O)Nc1ccc2nc(C3CC3)n(Cc3ccc(C(C)(C)C)cc3)c(=O)c2c1 0.185 µM
ClC1(Cl)CC1CSc1nc2ccccc2[nH]1 (stereo not drawn) 14.7 µM
CN(C)C(=O)c1ccc(-c2cc(C(F)(F)F)nn2C)s1 6.56 µM
O=c1[nH]c(COc2ccc(Cl)cc2Br)nc2ccccc12 3.29 µM
COc1ccc(Cn2c(C3CC3)nc3ccc(NC(=O)C4CC4)cc3c2=O)cc1 1.47 µM
Cc1nn(-c2cccc([N+](=O)[O-])c2)c(N)c1-c1ccccc1 4.14 µM
Cc1cc(O)cc2c(=O)c3ccccc3sc12 16.5 µM
O=C(Nc1ccc(F)cc1)/C(Cl)=C/c1ccccc1 1.31 µM
NS(=O)(=O)c1ccc2nc(NC(=O)Nc3ccccc3F)sc2c1 0.329 µM
CCc1ccc(CNc2ccc3c(c2)ncn3C(C)(C)C)cc1 5.85 µM
O=C(Cc1ccccc1[N+](=O)[O-])NCc1ccc(Cl)cc1 14.7 µM
Cc1ccc2c(c1)sc1nc(=O)n(-c3ccccc3)c(=O)n12 0.131 µM
CCCSc1nc(N)nc(-c2cccs2)c1C#N 13.1 µM
CC(C)n1c(/C=C/c2ccccc2)nc2ccccc21 6.56 µM
COc1cnn(-c2ccc(Br)cc2)c(=O)c1SCc1ccccc1 13.1 µM
CCn1c(C)nc2cc(C(=O)NNC(=S)Nc3ccccc3)ccc21 0.927 µM
CCc1cc(CNC(=O)CCc2nnc(CCCc3ccccc3)o2)on1 7.36 µM
COc1cc2c(cc1OC)CN(c1ncccc1[N+](=O)[O-])CC2 18.5 µM
Cc1cnc(C(=O)Nc2ccc(C(C)C)cc2)cn1 1.65 µM
O=C(COc1ccccc1)N1CCc2ccccc21 4.65 µM
Cc1ccccc1OCC(=O)N1CCCc2ccccc21 14.7 µM
COC(=O)Nc1nnc(/C=C/c2ccc(OC)cc2)s1 4.14 µM
CCn1c(-c2ccc(F)cc2)cnc1SCC(=O)N1CCc2ccccc21 11.7 µM
CSc1ccccc1C(=O)Nc1ccc2c(c1)CCC2 7.36 µM
COc1cc(Cl)ccc1OCc1cc(C(=O)N2C[C@H]3CC[C@H]2C3)no1 5.21 µM
CC(=O)c1cccc(OCc2cc(C(=O)N3C[C@H]4CC[C@H]3C4)no2)c1 5.21 µM
CCOc1ccc(-c2cc(NC(=O)Nc3ccccc3Cl)c(C(=O)OC)s2)cc1 5.85 µM
Brc1ccc(-c2cn3cc(Cc4ccccc4)sc3n2)cc1 0.329 µM
